Results reported in the supplement of paper PMC13094657.
± gives the standard deviation of the averaged measurements.

Legend:
[1] = test system: MDA-MB-231; test: cell viability relative to vehicle unstimulated control (fraction); higher = more viable cells; settings: pre-treatment time: 18 h then 24 h IFNg/TNF
[2] = test system: MDA-MB-231; test: kynurenine production, fold change vs DMSO IFNg/TNF control; higher = more kynurenine produced (less inhibition); settings: pre-treatment time: 18 h then 24 h IFNg/TNF
How it was run: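 MDA-MB-231 cells were seeded in 96-well plates at 7 × 10^4/well and, 24 h later, pre-treated for 18 h with each natural product in 0.1% DMSO. They were then stimulated for 24 h at 37°C with IFNγ (1 U/ml) and TNF (6.25 ng/ml). Supernatants were treated with trichloroacetic acid and p-dimethylaminobenzaldehyde and read at 492 nm against 0–100 μM standards. Kynurenine production is expressed as fold change over cytokine-stimulated vehicle wells on the same plate and, in the first screening round, averaged across duplicate plates.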
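Wherever cell viability relative to vehicle unstimulated control is given: viability of the cells left after supernatant collection, read with Deep Blue dye added for 4 h, as absorbance at 570 nm minus 600 nm.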

Compound	cell viability [1]	kynurenine production [2]
CN1CCC[C@@H]1CC(=O)C[C@@H]1CCCN1C [Cuscohygrine] (compound dose: 10 uM)	0.977 ± 0.14	0.962 ± 0.027
C=C1C(=O)O[C@@H]2C[C@@]3(C)CCC[C@H](C)C3=C[C@H]12 [Alantolactone] (compound dose: 10 uM)	0.909 ± 0.023	0.0823 ± 0.017
C=C(C)[C@@H]1CC[C@]2(CO)CC[C@]3(C)[C@H](CC[C@@H]4[C@@]5(C)CC[C@H](O)C(C)(C)[C@@H]5CC[C@]43C)[C@@H]12 [Betulin] (compound dose: 2 uM)	0.842 ± 0.04	0.826 ± 0.13
C=C1CC[C@@H]2[C@](C)(CO)[C@H](O)CC[C@@]2(C)[C@@H]1C/C=C1/C(=O)OC[C@H]1O [Andrographolide] (compound dose: 10 uM)	0.98 ± 0.018	0.534 ± 0.15
C=C1CCC[C@]2(C)C=C3OC(=O)C(C)=C3C[C@@H]12 [Atractylenolide I] (compound dose: 10 uM)	0.983 ± 0.028	0.853 ± 0.2
C[C@@H]1O[C@@H](O[C@H]2[C@H](O[C@H]3CC[C@]4(C)[C@H]5CC=C6[C@@H]7CC(C)(C)CC[C@]7(C(=O)O)CC[C@@]6(C)[C@]5(C)CC[C@H]4C3(C)C)OC[C@H](O[C@@H]3O[C@H](CO)[C@@H](O)[C@H](O)[C@H]3O)[C@@H]2O)[C@H](O)[C@H](O)[C@H]1O [Hederacolchiside A1] (compound dose: 10 uM)	0.221 ± 0.013	0.396 ± 0.15
C[C@H]1O[C@@H](O[C@H]2[C@@H](O)C[C@H](O[C@H]3[C@@H](O)C[C@H](O[C@H]4CC[C@@]5(C)[C@H](CC[C@@H]6[C@@H]5CC[C@]5(C)[C@@H](C7=CC(=O)OC7)CC[C@]65O)C4)O[C@@H]3C)O[C@@H]2C)C[C@H](O)[C@@H]1O [Digitoxin] (compound dose: 10 uM)	0.997 ± 0.019	0.967 ± 0.023
CC(C)=CCC[C@](C)(O[C@@H]1O[C@H](CO)[C@@H](O)[C@H](O)[C@H]1O)[C@H]1CC[C@]2(C)[C@@H]1[C@H](O)C[C@@H]1[C@@]3(C)CC[C@H](O)C(C)(C)[C@@H]3CC[C@]12C [Ginsenoside C-K] (compound dose: 10 uM)	0.969 ± 0.016	0.912 ± 0.14
CC(C)=CCC[C@](C)(O)[C@H]1CC[C@]2(C)[C@@H]1[C@H](O)C[C@@H]1[C@@]3(C)CC[C@H](O)C(C)(C)[C@@H]3[C@@H](O[C@@H]3O[C@H](CO)[C@@H](O)[C@H](O)[C@H]3O[C@@H]3O[C@@H](C)[C@H](O)[C@@H](O)[C@H]3O)C[C@]12C [Ginsenoside Rg2] (compound dose: 10 uM)	1.01 ± 0.095	0.974 ± 0.061
C/C(=C\C(=O)CC(C)C(=O)O)[C@H]1C[C@H](O)[C@@]2(C)C3=C(C(=O)C[C@]12C)[C@@]1(C)CCC(=O)C(C)(C)[C@@H]1C[C@@H]3O (stereo partly drawn) [Ganoderenic acid A] (compound dose: 10 uM)	1.03 ± 0.068	0.817 ± 0.31
Cc1coc2c1C(=O)C(=O)c1c-2ccc2c(C)cccc12 [Tanshinone I] (compound dose: 2 uM)	0.921 ± 0.029	0.643 ± 0.14
CC(C)=CCC[C@](C)(O)[C@H]1CC[C@]2(C)[C@@H]1[C@H](O)C[C@@H]1[C@@]3(C)CC[C@H](O[C@@H]4O[C@H](CO)[C@@H](O)[C@H](O)[C@H]4O[C@@H]4O[C@H](CO)[C@@H](O)[C@H](O)[C@H]4O)C(C)(C)[C@@H]3CC[C@]12C [20(S)-Ginsenoside Rg3] (compound dose: 10 uM)	1 ± 0.046	0.969 ± 0.28
C[C@@H]1O[C@@H](O[C@H]2[C@H](OC(=O)[C@]34CCC(C)(C)C[C@H]3C3=CC[C@@H]5[C@@]6(C)C[C@H](O)[C@H](O[C@@H]7O[C@H](CO)[C@@H](O)[C@H](O)[C@H]7O)C(CO)(CO)[C@@H]6CC[C@@]5(C)[C@]3(C)C[C@H]4O)OC[C@H](O)[C@@H]2O)[C@H](O)[C@H](O)[C@H]1O[C@@H]1OC[C@@H](O)[C@H](O[C@@H]2OC[C@](O)(CO)[C@H]2O)[C@H]1O [Platycodin D] (compound dose: 10 uM)	0.609 ± 0.21	0.354 ± 0.065
C[C@H]1O[C@@H](O[C@H]2CC[C@@]3(C)[C@@H](CC[C@]4(C)[C@@H]3C=C[C@]35OC[C@@]6(CCC(C)(C)C[C@H]63)[C@H](O)C[C@]54C)[C@]2(C)CO)[C@H](O)[C@@H](O[C@@H]2O[C@H](CO)[C@@H](O)[C@H](O)[C@H]2O)[C@H]1O [Saikosaponin D] (compound dose: 10 uM)	0.922 ± 0.044	0.603 ± 0.2
